Assay outcomes deposited in PubChem by National Center for Advancing Translational Sciences (NCATS).
Cruzain inh Det = inhibitors of Trypanosoma cruzi cruzain with detergent | 0.43% of 200,000 active | P25779 | Potency, µM, inactives show max response, negative = inhibition, most hits filed as inhibitors | purified cruzain, Z-FR-AMC fluorescence, 0.01% Triton;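 further: plate controls were neutral wells for no effect and buffer without enzyme for full effect; nearly all actives have a fitted effect of over 40% in size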
Target sequence (P25779 123-467 limits assumed): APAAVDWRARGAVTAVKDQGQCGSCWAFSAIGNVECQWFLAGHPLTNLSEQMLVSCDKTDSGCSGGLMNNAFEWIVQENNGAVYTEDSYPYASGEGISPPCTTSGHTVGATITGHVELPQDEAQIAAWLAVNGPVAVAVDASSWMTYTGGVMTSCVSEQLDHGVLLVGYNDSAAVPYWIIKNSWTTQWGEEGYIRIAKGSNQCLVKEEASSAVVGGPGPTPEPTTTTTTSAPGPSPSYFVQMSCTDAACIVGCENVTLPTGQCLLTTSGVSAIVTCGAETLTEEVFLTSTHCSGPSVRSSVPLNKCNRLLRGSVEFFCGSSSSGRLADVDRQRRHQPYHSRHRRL
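Enzyme 1.5 nM, Z-FR-AMC 2 uM, NaOAc 100 mM pH 5.5, DTT 5 mM, Triton X-100 0.01%; 15 min RT compound preincubation; kinetic ex360/em450, 60 s delta.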
Cruzain inh noDet = cruzain (T. cruzi) inhibition without detergent | P25779 | purified cruzain, Z-FR-AMC fluorescence, no detergent | Potency, µM, for inactives: max response, negative = inhibition, hits mostly inhibitors | 2.3% of 200,000 active;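 further: plate controls were enzyme without inhibitor for no effect and buffer without enzyme for full effect; nearly all actives have a fitted effect of over 40% in size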
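Detergent-free condition (0.00005% Triton X-100) in acetate buffer pH 5.5 with DTT. 1.5 nM enzyme and compound were pre-mixed 15 min, then 2 uM Z-FR-AMC substrate added; reaction progress from fluorescence change between first and third reads (60 s).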
* marks the source's active call; other numbers are inactive results; u = inconclusive. Sampled rows, rich in hits. Any-hit rate of the full collection: about 2.4%. The call rests on the fitted dose curve; in most records, active means well fitted curve in the direction sought with a large enough effect; inconclusive means small, poorly fitted or top-dose-only effect, or another doubt; inactive means no such curve, though single readings can be large; an effect the other way counts as inactive or inconclusive. Potency means the concentration at half of the fitted maximal effect.

SMILES	Cruzain inh Det	Cruzain inh noDet
CCOc1ccccc1NC(=O)c1cc(S(=O)(=O)N2CCOCC2)cn1C	-6.7%	4.8%
Cc1ccc(NC(=O)CC2Nc3ccccc3NC2=O)cc1Cl (stereo not drawn)	u	25.1µM*
Cc1cccc(Oc2ccc3c(c2)Oc2ccccc2NC3=O)c1	-5.0%	u
C/C(=N/N=C1/NC(=O)CC(C(=O)O)S1)c1ccccc1 (stereo not drawn)	-3.9%	2.3%
COc1ccc(C)cc1NC(=O)c1cc(S(=O)(=O)N2CCN(c3cccc(C)c3C)CC2)ccc1F	0.2%	-8.7%
CCCCOc1ccc(C2=NC(c3ccccc3)=Nc3ccc(OC)cc3N2)cc1	-1.2%	6.8%
Cc1cc(C(=O)COC(=O)C2=COCCO2)c(C)n1-c1ccc2c(c1)OCO2	-3.2%	-14.4%
CCN1C(=O)c2ccccc2S(=O)c2ccc(C(=O)NCc3ccc(Cl)cc3)cc21 (stereo not drawn)	-2.7%	-5.5%
CCn1c(C)c(C)c2cc(C(=O)NCc3ccc(OC(C)C)cc3)ccc21	-6.5%	-3.5%
Cc1ccc2[nH]c3c(NCCCN4CCCC4=O)ncnc3c2c1	-24.4%	-23.9%
CCN[C@@H]1C[C@H](C)S(=O)(=O)c2sc(S(N)(=O)=O)cc21	-3.0%	-1.1%
O=[N+]([O-])c1ccc(O)c(N=Cc2sc3ccccc3c2O)c1	-9.4%	12.6µM*
COc1ccccc1NC(=O)c1sc2ncn(Cc3cccc4ccccc34)c(=O)c2c1C	12.8%	7.94µM*
CCC(=O)OCc1cnc(C)c2oc(=O)c(C(=O)Nc3ccccc3C(F)(F)F)cc12	-2.4%	2.4%
CCc1nnc(NS(=O)(=O)c2ccc(NC(=S)NC(=O)/C=C/c3ccc(C(C)C)cc3)cc2)s1	14.1µM*	u
COc1ccccc1C(=O)c1c(N)c(-c2nc(-c3ccccc3)cs2)c2ccccn12	-5.0%	10µM*
COc1ccc(CCNC(=O)C(=O)NCC(c2cccs2)S(=O)(=O)c2ccc(C)cc2)cc1 (stereo not drawn)	-3.3%	-10.8%
COc1ccc2c(=O)c3c(=O)n(Cc4ccco4)c(C(C)C)nc3oc2c1	u	31.6µM*
Nc1nnc(CC(=O)N/N=C/c2ccc(-c3ccccc3)o2)s1	-12.9%	-9.0%
Cc1cc(-c2csc(N)n2)c(C)n1CCC(C)C	2.6%	25.1µM*
COc1ccc(CCNC(=O)Cc2c(C)c3cc(OC)c(OC)cc3oc2=O)cc1	-11.6%	-25.1%
CS(=O)(=O)N1CCc2cc(-c3csc(NC(=O)Cc4cccs4)n3)ccc21	3.0%	20µM*
Cc1ccccc1-c1nccc(NCCN2CCOCC2)n1	0.3%	-1.2%
CC1CCc2c(sc(NC(=O)c3ccc(-c4ccccc4[N+](=O)[O-])o3)c2C#N)C1 (stereo not drawn)	3.8%	10µM*
COC(=O)N1CCC2(CCCN(c3ccc(-c4ccccc4)cc3)C2)CC1	-4.7%	-5.2%
SMILES	Cruzain inh Det	Cruzain inh noDet
CCC(=O)Nc1cc(-c2cn3cccnc3n2)ccc1OC	-6.5%	-4.6%
CN(C)c1oc(-c2ccc(OCc3ccc(Cl)cc3)cc2)nc1C#N	u	20µM*
COc1cc(-c2ccc(NC(=O)c3ccc(C)cc3)c(OC)c2)ccc1NC(=O)c1ccc(C)cc1	-1.4%	-29.6%
Cc1ccc(-n2ncc3c(N4CCCCCC4)ncnc32)cc1	0.3%	-13.8%
CCCN(CCC)C(=O)c1c[nH]c2ccc(S(=O)(=O)N(C)c3ccc(OCC)cc3)cc2c1=O	-5.2%	4.8%
COc1ccccc1C(=O)NCC(c1ccc(N(C)C)cc1)N1CCc2ccccc21 (stereo not drawn)	-11.2%	u
CCc1nnc(NS(=O)(=O)c2ccc(NC(=S)NC(=O)c3ccccc3)cc2)s1	-12.2%	-1.6%
COc1ccccc1CNC(=O)c1ccc(N2CCCC2)c(NC(=O)NCc2ccc(F)cc2)c1	4.8%	7.8%
Cc1ccccc1NC(=O)c1ccc(Nc2c([N+](=O)[O-])cc([N+](=O)[O-])c3ccccc23)cc1	-5.8%	31.6µM*
COc1ccc(Cl)cc1C(=O)NNC(=S)NC(=O)c1cc(-c2ccccc2)nc2ccccc12	3.0%	3.16µM*
O=C(COC(=O)[C@H](Cc1ccccc1)NC(=O)c1cccs1)Nc1c(Cl)cccc1Cl	15.8µM*	25.1µM*
CCn1cc2nc(SCc3ccccc3Cl)n(Cc3ccc(OC)cc3)c(=O)c2n1	2.1%	-21.6%
Cc1ccc2nc(NNC(=O)c3ccc(S(=O)(=O)N4CCc5ccccc5C4)cc3)sc2c1	3.9%	25.1µM*
COc1ccc(CCNC(=O)Cc2c(C)c3c(cc(C)c4c(C)c(C)oc43)oc2=O)cc1	2.9%	5.1%
Cc1ccc(C2c3c(-c4ccccc4O)n[nH]c3C(=O)N2CCc2ccccc2)cc1 (stereo not drawn)	-11.2%	u
COc1ccc(COc2cc(-c3cccc(OC)c3)nc3ccc(NC(=O)c4cccnc4)cc23)cc1	-0.4%	12.5%
COc1cc(NC(=O)COc2ccc(Cl)cc2)ccc1-c1cc2ccccc2oc1=O	-0.4%	5.01µM*
O=C(Cc1ccc(-c2ccccc2)cc1)NCCS(=O)(=O)N1CCN(c2ccccc2F)CC1	0.6%	12.6µM*
O=C(/C=C/c1ccccc1)Nc1ncn[nH]1	4.6%	2.0%
Cc1cc2cc(CNC(=O)c3ccc4c(c3)OCO4)ccc2n1C	-2.4%	20µM*
COc1ccc(CCNC(=O)c2ccc3nc(-c4ccco4)c(-c4ccco4)nc3c2)cc1OC	14.1µM*	-5.8%
Nc1c(C(=O)c2ccc(F)cc2)sc(Nc2ccccc2F)c1S(=O)(=O)c1ccc(Br)cc1	-1.1%	-26.5%
CCc1ccc(NC(=O)CO/N=C(\C)c2cc3ccccc3o2)cc1	-9.0%	-8.9%
CSc1cccc(NC(=O)c2ccc3c(c2)c(C)c(C)n3Cc2ccc(F)cc2)c1	3.2%	15.8µM*
CCNC(=O)c1c(NC(=O)COc2ccc(F)cc2)sc2c1CCCC2	-1.6%	-2.5%
SMILES	Cruzain inh Det	Cruzain inh noDet
CCOC(=O)c1cnc(-n2nc(C)cc2C)nc1NC	0.3%	15.3%
Cc1ccc(CNC(=O)CSc2nc3c(sc4ccccc43)c(=O)n2CCCC(=O)NCCO)cc1	1.1%	20.9%
CCOc1cc(N(CC)CC)ccc1/C=C(/C#N)c1nc2ccccc2[nH]1	-2.5%	31.6µM*
COC(=O)c1cccc(C23CC4(C2)[C@H](CN(Cc2ccc(-c5ccccc5)cc2)[C@@H]4c2ccccc2)C3c2ccc(C(F)(F)F)cc2)c1 (stereo partly drawn)	-1.9%	25.1µM*
COc1ccc(C2=Nn3c(nnc3-c3ccccc3)SC2)cc1OC	7.0%	-2.3%
Cc1cc(NC(=O)c2ccc(F)cc2)ccc1-c1cc2ccccc2oc1=O	-2.2%	5.3%
COc1ccccc1NC(=O)c1sc2ncn(Cc3ccc(C)cc3)c(=O)c2c1C	6.5%	-9.2%
CC(OC(=O)c1ccccc1Br)C(=O)Nc1nc(-c2cccc([N+](=O)[O-])c2)cs1 (stereo not drawn)	0.1%	u
COc1ccc(CCn2c(C)cc(C(=O)CSc3nc(N)cc(=O)[nH]3)c2C)cc1	0.3%	25.1µM*
FC(F)(F)c1ccccc1-c1nc(N2CCOCC2)c2ccccc2n1	-2.0%	-1.1%
COCCNC(=O)Cn1c(=O)n(-c2ccc(C)c(C)c2)c(=O)c2c3c(sc21)CCCCC3	-1.6%	-6.9%
